Test system: FGFR2
Settings: concentration: 1 μM, replicates: in singlicate; n = 1
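Note: KINOMEscan kinase panel screen.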

Compared with N#Cc1c(N2CCOCC2)sc(-c2ccn[nH]2)c1-c1ccc(Cl)cc1, NS(=O)(=O)c1cccc(-c2ccc3ncc(N4CCOCC4)nc3c2)c1 [GSK1535721] is lower in “%Inh” value: 12% for the first, 0% for the second.

c1ccc(-c2cc(-c3c[nH]nc3-c3ccccn3)ccn2)cc1 [GW576604] and N#Cc1ccc(-c2cc(-c3c[nH]nc3-c3ccccn3)ccn2)cc1 [GW693028] are the same in “%Inh” value: 0% for the first, 0% for the second.

Compared with O=C(NCCCN1CCOCC1)c1cccc(Nc2nccc(Nc3ccc(Oc4ccccc4)cc3)n2)c1 [GW663929], O=C(NCCNc1ccnc(Nc2ccc(F)cc2)n1)c1cc2ccccc2s1 [GSK1379874] is higher in “%Inh” value: 0% for the first, 62% for the second.

CCCCCc1nc2c(N)ncnc2n1CCCCC [SKF-97255] and CC(C)(C)n1cnc2c(N)ncnc21 [SKF-97359] are the same in “%Inh” value: 0% for the first, 0% for the second.

First: Cc1c(Cn2c(C)nn3c(=O)cc(N4CCOC(C)C4)nc23)cccc1C(F)(F)F (stereo not shown) [GSK2344444]
Second: [2H]C([2H])(c1cccc(C(F)(F)F)c1C)n1ccn2c(=O)nc(N3CCOCC3)cc12 [GSK2336394]
The “%Inh” value of the first is lower: 0% for the first, 16% for the second.

Compared with CC(C)Oc1ccc2c(-c3ccnc(Nc4ccc(N5CCN(C)CC5)cc4)n3)cnn2n1 [GW696155], COc1ccc(Nc2nccc(N3CCC(NC(=O)Nc4cc(C)ccc4C)C3)n2)cc1 (stereo not shown) [GSK1379741] is lower in “%Inh” value: 1% for the first, 0% for the second.

Compared with COc1cc2c(cc1OCCN1CCN(C)CC1)ncc1c3ccc(C#N)cc3[nH]c21, COc1cc2ncn(-c3cc(OCc4sccc4Cl)c(C(N)=O)s3)c2cc1OC [GSK448459] is higher in “%Inh” value: 7% for the first, 15% for the second.

CC(=O)Nc1ccc(COc2ccc(Nc3ccnc4cc(-c5ccccn5)ccc34)cc2)cc1.Cl [GW440148] and Cc1nnc(-c2ccc(C)c(-c3ccc(C(=O)Nc4ccc(NS(C)(=O)=O)cc4)cc3)c2)o1 [GW702865] are the same in “%Inh” value: 0% for the first, 0% for the second.

CC(C)(CN)c1nc(-c2ccc(Cl)c(O)c2)c(-c2ccncc2)[nH]1.O=C(O)C(F)(F)F [SB-477794] and Fc1ccc(-c2nn3c(OCC(F)(F)F)cccc3c2-c2ccncc2)cc1 [GW514784] are the same in “%Inh” value: 0% for the first, 0% for the second.

Going from CN(C1=C(c2ccccc2)C(=O)NC1=O)c1ccccc1 [SB-334860] to O=C1NC(=O)C(N2CCc3ccccc32)=C1c1cccc(Cl)c1 [SB-408010], the “%Inh” value rises from 0% to 15%.

Going from Cl.Nc1ncnc2occ(-c3ccc(NC(=O)Nc4cc(C(F)(F)F)ccc4F)cc3)c12 [SB-707548] to O=C(NCCNc1ccnc(Nc2ccc(F)cc2)n1)Nc1ccccc1F [GSK1379880], the “%Inh” value falls from 77% to 0%.

Compared with NS(=O)(=O)c1cccc(-c2ccc3nccc(-c4cccc(S(N)(=O)=O)c4)c3c2)c1 [GW867253], NS(=O)(=O)CCc1cccc(Nc2nccc(-c3c(-c4cccc(NC(=O)c5c(F)cccc5F)c4)nn4ccccc34)n2)c1 [GSK336735] is higher in “%Inh” value: 0% for the first, 46% for the second.

Compared with COc1ccc(CNC(=O)NC2CCN(c3ccnc(Nc4ccc(OC)cc4)n3)C2)cc1 (stereo not shown) [GSK1379727], COc1ccc(S(=O)(=O)NC2CCN(c3cc(C)nc(Nc4cccc(C#N)c4)n3)CC2)cc1.O=C(O)C(F)(F)F [GSK1653539] is lower in “%Inh” value: 7% for the first, 0% for the second.

Compared with Cc1nnc(-c2ccc3occ(-c4ccc(C(C)O)cc4)c3c2)o1 (stereo not shown), CSc1ccc(-c2cc3ncnc(SCC(=O)O)c3s2)cc1 is lower in “%Inh” value: 16% for the first, 0% for the second.

NCC(NC(=O)c1cc(-c2cn[nH]c2)c(-c2ccnc3[nH]ccc23)s1)c1ccccc1.O=C(O)C(F)(F)F.O=C(O)C(F)(F)F (stereo not shown) [GSK1325775] and O=C(c1ccc(-c2cc(-c3c[nH]nc3-c3ccccn3)ccn2)cc1)N1CCOCC1 [GW812171] are the same in “%Inh” value: 0% for the first, 0% for the second.

First: O=c1cc(N2CCOCC2)nc2n(Cc3cccc(Cl)c3Cl)c(C3CC3)nn12 [GSK2358994]
Second: O=c1cc(N2CCOCC2)nc2n(Cc3cccc(F)c3)ccn12 [GSK2297430]
The “%Inh” value of the first is higher: 1% for the first, 0% for the second.

Cl.Cl.Cl.Fc1ccc(-c2ncn(C3CCNCC3)c2-c2ccnc(Nc3ccccc3)n2)cc1 [SB-238039] and O=C(Nc1n[nH]c2cc(-c3cccc(F)c3)ccc12)C1CC1 [SB-735464] are the same in “%Inh” value: 0% for the first, 0% for the second.
